Measurements from PubChem BioAssay.

Assay: compound effects on hepatocellular carcinoma cell viability – HepG2, calcein-AM fluorescence, 48 h, basal, profiling panel (AID 1164); further: test concentration not given here
Details: higher = more signal

Q: For `Cc1ccc(N2C(=O)c3ccccc3[C@@H](C(=O)NC3CC3)[C@@H]2c2ccc(CO)cc2)nc1`, which z-score is on record?
A: -0.774

Q: For `CCCCC(CC)C(O)C1C=CC2C(=O)N(Cc3ccccc3)C(=O)C2N1n1cnnc1` (stereo unspecified), which z-score is on record?
A: -0.391

Q: With `C[C@H]1NC(=O)[C@@]23C(=O)N[C@@H](Cc4ccccc4)C2[C@H](C)[C@@]2(C)O[C@H]2C3/C=C/C/C=C\CNC(=O)[C@@H]2CCCN2C1=O` (stereo partly specified) as the compound, how does the z-score read?
A: -0.0389

Q: With `CC(=O)n1cc(C(O)C2C=CC3C(=O)N(c4ccccc4)C(=O)C3N2Nc2ccc([N+](=O)[O-])cc2)c2ccccc21` (stereo unspecified) as the compound, how does the z-score read?
A: -0.439

Q: With `C[C@@]1([C@@H](NC(=O)c2ccc(-c3ccccc3)cc2)c2ccc(Cl)cc2)C[C@H]1C1CCCCC1` as the compound, how does the z-score read?
A: -0.934

Q: Which z-score does the source give for `C=CCNC(=O)[C@@H]1[C@H]2C(=O)O[C@H](c3ccccc3)[C@H](c3ccccc3)N2[C@H](c2ccc(O)cc2)[C@@]12C(=O)Nc1ccc(C#CCNC(N)=O)cc12` here?
A: 0.767

Q: With `C=C(/C(=C/C[C@H](OC(C)=O)c1ccccc1OCCO)c1cnc2ccccc2c1)C(C)C` as the compound, how does the z-score read?
A: 0.218

Q: For `COc1ccc(/C=C/C=O)cc1`, which z-score is on record?
A: 0.0562

Q: Which z-score does the source give for `COCCOC(=O)N1C(=O)[C@@]2(c3cc(C#Cc4ccc(OC)cc4)ccc31)[C@H](c1ccc(OCCO)cc1)N1[C@H](c3ccccc3)[C@H](c3ccccc3)OC(=O)[C@H]1[C@@H]2C(=O)N1CCN(c2ncccn2)CC1` here?
A: -0.169

Q: Which z-score does the source give for `COc1ccc(CCNC(=O)[C@@]2(Sc3ccc(C)cc3)CC(=O)N(C3Cc4ccccc4C3)[C@@H]2c2ccc(CO)cc2I)cc1` here?
A: 0.082

Q: Which z-score does the source give for `COc1ccc([Si](C)(C)[C@@H]2[C@@H](CC(=O)N3CCC[C@H]3CO)O[C@]3(C(=O)N(c4ccccc4)c4ccccc43)[C@H]2C)cc1` here?
A: -0.259

Q: With `COc1ccc(C#Cc2ccc3c(c2)[C@]2(C(=O)N3)[C@H](C(=O)NC[C@H](O)c3ccccc3)[C@H]3C(=O)O[C@H](c4ccccc4)[C@H](c4ccccc4)N3[C@@H]2c2ccc(O)cc2)cc1` as the compound, how does the z-score read?
A: -0.0809

Q: For `CC(C)C[C@@H]1NC(=O)[C@@H]2C[C@H](C(=O)O)[C@H](c3cccc(OCCO)c3)N2C1=O`, which z-score is on record?
A: -0.404

Q: With `CC#CC(=O)Oc1ccccc1C=CC(=O)OCC` as the compound, how does the z-score read?
A: -0.749

Q: With `CO[C@H]1O[C@H](CO)[C@@H](OC(=O)Nc2ccccc2)[C@H](OC(=O)Nc2ccccc2)[C@@H]1OC(=O)Nc1ccccc1` as the compound, how does the z-score read?
A: -1.68

Q: For `COCCOC(=O)N1C(=O)[C@@]2(c3ccccc31)[C@H](C(=O)N1CCc3cc(OC)c(OC)cc3C1)[C@H]1C(=O)O[C@H](c3ccccc3)[C@H](c3ccccc3)N1[C@@H]2c1ccc(OCCO)cc1`, which z-score is on record?
A: 0.852

Q: Which z-score does the source give for `O=C1N(Cc2ccccc2)c2ccccc2[C@@H]2OC(c3ccc(OCCCO)cc3)=N[C@]12CCS(=O)(=O)c1ccccc1` here?
A: 0.455

Q: Which z-score does the source give for `C=C(CCCC)C(=O)CC[C@@H](OC(=O)c1ccccc1-c1ccccc1C(=O)O)c1ccc(OCCO)cc1` here?
A: 0.515

Q: For `NC(=O)N1C(=O)C2C(C1=O)C1C=C(c3ccc(CO)cc3)C2C(c2cccs2)N1Cc1cccc(OC(F)(F)F)c1` (stereo unspecified), which z-score is on record?
A: 0.0764

Q: For `COc1ccc([C@H]2OC[C@@H]3C[C@@H](Cc4ccccc4)C(=O)N32)cc1`, which z-score is on record?
A: 0.305

Q: With `NC(=O)NCC#Cc1ccc2c(c1)[C@]1(C(=O)N2)[C@H](c2ccccc2OCCO)N2[C@H](c3ccccc3)[C@H](c3ccccc3)OC(=O)[C@H]2[C@@H]1C(=O)Nc1nc2ccccc2s1` as the compound, how does the z-score read?
A: -0.126

Q: Which z-score does the source give for `COc1ccc(C(=O)Nc2ccc(CN3C(=O)[C@]4(O[C@H](CCO)[C@@H]([Si](C)(C)c5ccc(OC)cc5)[C@@H]4C)c4ccccc43)cc2)cc1` here?
A: -4.64

Q: With `C#C[C@H](O[Si](C#Cc1ccc(Oc2ccccc2)cc1)(C(C)C)C(C)C)c1ccccc1` as the compound, how does the z-score read?
A: -1.48

Q: For `COc1ccc([Si](C)(C)[C@H]2[C@H](CCO)O[C@@]3(C(=O)N(Cc4ccc(N(C=O)c5ccccc5)cc4)c4ccccc43)[C@@H]2C)cc1`, which z-score is on record?
A: -2.76

Q: Which z-score does the source give for `CC(=O)NCCCC[C@@H]1NC(=O)[C@H]2C[C@@H](C(=O)NCCCCCCNC(=O)CS)[C@@H](c3ccc(O)cc3)N2C1=O` here?
A: -1.28

Q: Which z-score does the source give for `C=CCNC(=O)[C@H]1[C@@H]2C(=O)O[C@@H](c3ccccc3)[C@@H](c3ccccc3)N2[C@@H](c2ccccc2OCCO)[C@]12C(=O)Nc1ccc(C#CCCO)cc12` here?
A: -0.543

Q: Which z-score does the source give for `O=C1O[C@@H](c2ccccc2)[C@@H](c2ccccc2)N2[C@@H](c3ccccc3OCCO)[C@]3(C(=O)Nc4ccc(C#CC5=CCCCC5)cc43)[C@@H](C(=O)N3CCCCCCC3)[C@H]12` here?
A: 0.297

Q: For `C=C[C@@H](COC(=O)OC(C)(C)C)N(Cc1ccc(OC)cc1)S(=O)(=O)c1ccc(Br)cc1`, which z-score is on record?
A: -0.002

Q: With `C=C(/C(=C/C[C@H](OC(C)=O)c1ccc(CO)o1)c1cc(C(=O)OC)ccc1OC)C(C)C` as the compound, how does the z-score read?
A: -0.812

Q: With `COc1ccc(CCNC(=O)[C@@]2(Sc3ccc(C)cc3)CC(=O)N(C(C)C)[C@@H]2c2ccc(CO)cc2I)cc1` as the compound, how does the z-score read?
A: 0.0217

Q: With `COc1ccc(CCNC(=O)[C@@]2(C)c3ccccc3C(=O)N(C(C)C)[C@H]2c2ccc(CO)cc2)cc1` as the compound, how does the z-score read?
A: 0.779

Q: With `CC(C)N1C(=O)[C@@]2(Cc3ccccc31)c1ccccc1C(=O)N(Cc1ccccc1Cl)[C@H]2c1ccc(CO)cc1` as the compound, how does the z-score read?
A: -0.921

Q: Which z-score does the source give for `C=CCOC(=O)[C@H]1[C@@H]2C(=O)O[C@@H](c3ccccc3)[C@@H](c3ccccc3)N2[C@@H](c2ccc(OCCOC(=O)[C@H]3C[C@H]4C(=O)N[C@@H](CCCCN(C)C)C(=O)N4[C@H]3c3ccc(O)cc3)cc2)[C@]12C(=O)Nc1ccc(I)cc12` here?
A: -0.959

Q: Which z-score does the source give for `CC(C)OC(=O)C=C1C[C@@H](c2ccccn2)O[C@@H](c2ccccn2)O1` here?
A: -0.217

Q: Which z-score does the source give for `COC(=O)[C@@]1(Cc2ccc(OC)cc2)[C@H]2c3cc(C(=O)N(C)C)n(CCc4ccccn4)c3C[C@H]2CN1C(=O)c1ccccc1` here?
A: -0.173

Q: For `COC(=O)[C@@]1(Cc2ccccc2)N=C(c2ccc(OCCCO)cc2)O[C@H]1c1ccccc1`, which z-score is on record?
A: -1.69
